Screening results: PubChem, National Center for Advancing Translational Sciences (NCATS)
This is a sample that favours compounds with a hit; in the whole collection about 7.6% have one here.
SW480 rerep – A quantitative high throughput screen for small molecules that induce DNA re-replication in SW480 colon adenocarcinoma cells. SW480 DNA re-replication, Hoechst DNA content imaging, 48 h. Potency, µM (series often up to 46.1 µM), without a hit: top-dose re-replication activation, most hits filed as activators. 340,000 tested, 1.8% active. AID 624297, 2012; also: potency is read from the fitted curve at half-maximal effect; % of control where 0% means no effect; nearly all actives have a fitted effect of over 55% in size
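Per well, 250 cells were exposed to pinned compound for 48 hr. Nuclear DNA was visualised with Hoechst (40 min, 37 C) and total object intensity recorded by fluorescence scanning.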
KB-V1 cytotox – qHTS assay for MDR1-selective chemotherapeutics: Primary screen using the drug-selected MDR subline cells KB-V1; KB-V1 MDR cells viability, CellTiter-Glo, 72 h; Potency, µM (doses to about 46.1 µM), most hits filed as cytotoxic; 400,000 tested, 3.4% active; AID 1347076, 2019; also: potency is read from the fitted curve at half-maximal effect; % is scaled to controls: 0 for no effect and ±100 for the full control effect; nearly all actives have a fitted effect of over 60% in size
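Cells of the MDR subline KB-V1 are plated, dosed with compound at multiple concentrations, and incubated 72 h at 37 degrees C; CellTiter-Glo is then added and luminescence read after 10 min.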
KCNH2 WT inh – qHTS for Inhibitors of KCHN2 3.1: Wildtype qHTS; activity change, % at 1.84 µM; AID 720551, 2013; 340,000 tested, 0.37% active; Voltage-gated inwardly rectifying potassium channel KCNH2 (Homo sapiens), Q12809; U2OS, BacMam KCNH2, thallium flux FluxOr; stronger effect = lower value;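 active = maximum activity change below -70%; inconclusive = maximum activity change between -70% and -50%; inactive = maximum activity change above -50%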; also: % is scaled to controls: 0 for no effect and ±100 for the full control effect
Target sequence (Q12809 whole entry, looked up): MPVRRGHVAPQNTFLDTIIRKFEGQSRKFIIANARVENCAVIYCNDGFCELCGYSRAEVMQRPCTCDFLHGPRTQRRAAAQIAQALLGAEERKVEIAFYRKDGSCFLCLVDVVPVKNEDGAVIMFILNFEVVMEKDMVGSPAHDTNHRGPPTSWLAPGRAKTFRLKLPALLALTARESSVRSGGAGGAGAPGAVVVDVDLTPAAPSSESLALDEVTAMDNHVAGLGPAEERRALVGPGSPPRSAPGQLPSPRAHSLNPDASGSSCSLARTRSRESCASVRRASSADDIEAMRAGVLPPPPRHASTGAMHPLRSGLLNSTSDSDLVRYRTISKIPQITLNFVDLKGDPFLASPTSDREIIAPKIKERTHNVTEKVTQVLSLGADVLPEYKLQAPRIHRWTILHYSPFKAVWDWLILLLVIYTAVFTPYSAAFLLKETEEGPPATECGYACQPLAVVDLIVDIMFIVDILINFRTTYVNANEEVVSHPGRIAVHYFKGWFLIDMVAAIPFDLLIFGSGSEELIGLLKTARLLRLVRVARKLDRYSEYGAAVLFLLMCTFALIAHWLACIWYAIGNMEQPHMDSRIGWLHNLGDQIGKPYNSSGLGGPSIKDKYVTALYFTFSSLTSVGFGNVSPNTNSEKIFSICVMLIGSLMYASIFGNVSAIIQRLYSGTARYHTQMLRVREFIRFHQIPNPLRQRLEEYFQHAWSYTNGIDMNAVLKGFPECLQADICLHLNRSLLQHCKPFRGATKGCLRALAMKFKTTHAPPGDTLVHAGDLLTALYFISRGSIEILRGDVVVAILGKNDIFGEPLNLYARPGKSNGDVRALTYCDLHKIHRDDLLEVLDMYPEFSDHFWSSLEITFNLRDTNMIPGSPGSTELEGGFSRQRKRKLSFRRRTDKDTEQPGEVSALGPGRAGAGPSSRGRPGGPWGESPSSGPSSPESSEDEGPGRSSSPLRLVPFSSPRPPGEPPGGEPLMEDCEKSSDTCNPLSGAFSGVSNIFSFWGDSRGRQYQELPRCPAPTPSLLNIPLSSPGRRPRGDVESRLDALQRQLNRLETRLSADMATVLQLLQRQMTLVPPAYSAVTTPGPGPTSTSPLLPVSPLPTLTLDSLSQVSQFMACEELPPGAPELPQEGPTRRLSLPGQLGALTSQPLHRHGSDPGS
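U2OS cells transduced with wild-type KCNH2 virus are loaded with FluxOr dye for 45 min, and thallium flux is measured in kinetic reads before and after stimulation buffer. Rate constants are normalized to DMSO controls.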
KB-3-1 cytotox – qHTS assay for MDR1-selective chemotherapeutics: Primary screen using the parental adenocarcinoma cell KB-3-1 | AID 1347075, 2019 | 400,000 tested, 1.4% active | KB-3-1 viability, CellTiter-Glo ATP luminescence, 72 h | Potency, µM (top dose mostly 46.1 µM), hits mostly cytotoxic; also: potency is read from the fitted curve at half-maximal effect; % is scaled to controls: 0 for no effect and ±100 for the full control effect; nearly all actives have a fitted effect of over 60% in size
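Multi-concentration cytotoxicity screen in KB-3-1 cells grown in DMEM lacking phenol red with 10% FBS. After 72 h at 37 °C with compound, ATP-dependent luminescence was recorded.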
MCF10A rerep – A quantitative high throughput screen for small molecules that induce DNA re-replication in MCF 10a normal breast cells; MCF 10A DNA re-replication, Hoechst nuclear intensity, 48 h; Potency, µM (titrated, usually from 46.1 µM), without a hit: top-dose activity, positive = re-replication, usual class: activators; 350,000 tested, 2.9% active; AID 624296, 2012; also: potency is read from the fitted curve at half-maximal effect; % of control where 0% means no effect; nearly all actives have a fitted effect of over 50% in size
KCNH2 3.1 block – qHTS for Inhibitors of KCHN2 3.1: Mutant qHTS; Potassium voltage-gated channel subfamily H member 2, brain isoform KCNH2 3.1 (human); U2OS KCNH2 3.1, thallium flux FluxOr; stronger effect = lower value; activity change, % (tested at about 1.8 µM); 340,000 tested, 0.95% active;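 active = maximum activity change below -70%; inconclusive = maximum activity change from -70% to -50%; inactive = maximum activity change above -50%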;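 also: thallium influx rate constant from kinetic fluorescence after stimulation buffer; % is scaled to controls: 0 for no effect and ±100 for the full control effect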
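Virally transduced U2OS (3.1 isoform, 4 h infection in dark at RT) → overnight 37 C → FluxOr + Red40 in HBSS/HEPES, 45 min → stimulation buffer, 2 min kinetic read → rate constant vs DMSO controls.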
Numbers without * were called inactive; i = inactive; ? = inconclusive; nt = not tested or not shown; ! = a repeat was not active; [ ] = dose if it differs, or a comment. Unless noted, calls follow the shape of the dose curve; as a rule, active = well fitted curve in the direction sought with a large enough effect; inconclusive = small, poorly fitted or top-dose-only effect, or another doubt; inactive = no such curve, though single readings can be large; an effect the other way counts as inactive or inconclusive.

SMILES	SW480 rerep	KB-V1 cytotox	KCNH2 WT inh	KB-3-1 cytotox	MCF10A rerep	KCNH2 3.1 block
C[C@@H](C(=O)NCc1ccccn1)[C@H]1C[C@]1(C)[C@H](NC(=O)OCc1ccccc1)c1ccccc1	-1.8%	?	nt	i	20.6µM*	nt
CC1CCN(c2ccc(NC(=O)c3cccnc3)cc2)CC1	-5.4%	18.4µM*	-13.7	i	2.1%	2.2
CN(Cc1ccccc1)C(=O)N1CCOCC1	-30.2%	i	-14.7	i	-9.3%	-2.3
c1cn2c(Nc3ccc4c(c3)OCCO4)c(-c3ccc(N4CCOCC4)cc3)nc2cn1	4.8%	i	3.7	i	1.1%	10.9
Cc1ccc(CCNC(=O)CS(=O)Cc2nc(-c3ccccc3Cl)oc2C)cc1 (stereo unspecified)	0.7%	i	6.3	i	-3.0%	-10.7
CC(=O)N1CCN(c2ccc(NC(=O)c3ccc([N+](=O)[O-])o3)cc2Cl)CC1	?	?	-11.9	?	3.26µM*	-14.5
CCc1nc2ccc(C(=O)Nc3ccc(C(N)=O)cc3)cn2c1N(CCC(C)C)CCN(C)C	nt	i	nt	i	nt	nt
CN1CCN(C(=O)C2CC(=O)N(c3ccc(F)c(Cl)c3)C2)CC1 (stereo unspecified)	-16.2%	i	-3.1	i	0.7%	4.0
O=C(COC(=O)c1ccccc1Cc1ccccc1)Nc1ccc(SC(F)F)cc1	?	?	-24.9	i	25.9µM*	-12.1
COc1cccc(Nc2nc3ccc(C)cc3nc2-n2nc(C)cc2C)c1	nt	i	nt	i	nt	nt
Cc1cc(C)c([N+](=O)[O-])cc1NCC(=O)N1CCN(c2ccccc2)CC1	2.5%	i	-12.5	i	2.1%	-3.9
Cc1ccsc1CN(C)CC(=O)Nc1cccc(S(=O)(=O)N(C)c2ccccc2)c1	-0.1%	i	5.4	i	?	1.3
COC(=O)c1ccc(/C=C(\C#N)c2ccccn2)cc1	-9.5%	i	-5.3	?	?	19.8
CCOc1ccccc1OCCCC(=O)NNC(=O)c1nn(C)c(=O)c2ccccc12	-6.7%	23.1µM*	10.5	i	1.8%	5.4
O=C(Nc1cccc(-c2nnc(-c3ccccc3)o2)c1)C1CC1	0.3%	10.3µM*	-2.8	i	-4.0%	-6.0
CCCCCCc1nnc(NC(=O)OCC)s1	-4.3%	16.4µM*	16.6	i	6.8%	17.8
COc1cnc(-c2ccccn2)nc1NC(C)C	6.51µM*	7.31µM*	4.1	?	23.1µM*	21.3
COc1ccc(NS(=O)(=O)c2ccccc2)cc1NS(=O)(=O)c1ccccc1	nt	i	nt	i	nt	nt
COc1ccc(OCC(O)CNS(=O)(=O)c2ccc(NC(C)=O)cc2)cc1 (stereo unspecified)	1.7%	i	-11.3	i	-2.4%	nt
N#Cc1cnn(-c2cc(Cl)ccc2Cl)c1N	nt	i	7.3	i	nt	7.7
CCCc1nc2c(s1)CCc1onc(-c3ccc(OC)cc3)c1-2	-1.5%	i	4.4	i	8.2µM*	-2.3
CCn1nc(C)c(C(=O)Nc2cc(Oc3cc(C)cc(C)c3)cc([N+](=O)[O-])c2)c1C	?	3.26µM*	-3.6	18.4µM*	23.1µM*	-16.1
Cc1cc(NC(=O)CSc2nc3ccccc3c(=O)n2Cc2ccc(F)cc2)no1	13.3%	i	3.7	i	?	-32.9
Cc1[nH]n(-c2ccccc2)c(=O)c1/C=N/NC(=O)c1cccc([N+](=O)[O-])c1	3.66µM*	?	5.1	?	?	0.5
CCOc1cccc(C2C(C(=O)c3ccc(C)o3)=C(O)C(=O)N2c2nnc(C)s2)c1 (stereo unspecified)	-1.3%	i	-1.6	i	13.7%	-0.1
SMILES	SW480 rerep	KB-V1 cytotox	KCNH2 WT inh	KB-3-1 cytotox	MCF10A rerep	KCNH2 3.1 block
COc1cccc(OCCn2cc(C=O)c3ccccc32)c1	3.0%	i	2.0	i	6.6%	-12.6
COc1ccccc1C(=O)COC(=O)Cc1n[nH]c(=O)c2ccccc12	-4.9%	i	-10.2	i	-1.7%	7.1
COc1cc(/C=C2/N=C(c3ccccc3)OC2=O)c(F)cc1OCc1ccccc1	1.4%	?	nt	i	8.1%	nt
O=C(Nc1cccnc1Cl)c1cnn2c1NC(=C1CC1)C=C2C(F)F	nt	i	nt	i	nt	nt
COc1ccc(OC)c(-c2nnc(NC(=O)Nc3ccc4ccccc4c3)s2)c1	nt	i	nt	i	nt	nt
O=C(O)[C@H]1C[C@@H](CP(=O)(O)O)CCN1	1.4%	nt	nt	nt	-1.7%	nt
Cc1ccn2c(Cc3ccccc3)c(-c3ccc(Br)cc3)nc2c1	nt	?	-18.3	?	nt	-74.4*
CC(=O)Nc1c(F)cc(Br)cc1F	?	i	1.6	i	?	-94.8*
c1ccc(-c2nnc(-c3ccccn3)nc2NC2CCCCC2)cc1	?	?	5.6	16.4µM*	10.3µM*	12.2
CN1CCN(CCCNC(=O)CCCOc2cc(=O)n(C)c3ccccc23)CC1	-10.6%	i	-5.5	i	2.0%	-19.4
CC(C)c1ccc(-c2noc(SCC(=O)N3CCCCC3C)n2)cc1 (stereo unspecified)	nt	i	nt	i	nt	nt
C=CCOc1c(Br)cc(CNc2ccc(NC(=O)C(C)C)c(OC)c2)cc1OC	18.4µM*	4.11µM*	6.4	?	5.8µM*	7.0
S=c1nc(-c2ccc(Br)cc2)[nH]c2ccccc12	-1.2%	i	-140.7*	i	1.3%	30.5
CCSc1nnc(NC(=O)CSc2nccn2-c2cccc(C)c2)s1	3.1%	16.4µM*	-4.0	i	-8.9%	-19.0
